This note sets out measurements from ChEMBL document CHEMBL4513135, “CO-ADD screening of IQOG CSIS (Spain) compounds”.

Each structure is given as a SMILES string. Potency and affinity values are given separately.

Experiment [1] concerns Staphylococcus aureus. To be noted: Concentration 32 ug.mL-1; ASSAY_TEST Inhibition of Bacterial Growth; detection method Absorption (OD600); MEDIA CAMHB; plate type 384well; NBS; CORNING #3640; time 18 hr.
Experiment [2] concerns Escherichia coli. To be noted: Concentration 32 ug.mL-1; ASSAY_TEST Inhibition of Bacterial Growth; detection method Absorption (OD600); MEDIA CAMHB; plate type 384well; NBS; CORNING #3640; time 18 hr.

Take `Nc1c2c(nc3c1c1ccccc1n3Cc1ccccc1)CCCC2`: the Inhibition is 17.35% in experiment [1] and -10.77% in experiment [2].
Take `COC1=C(C#N)C(c2ccccc2)C(C=O)=C(Cl)N1` (stereo unspecified): the Inhibition is 40.42% in experiment [1] and -6.81% in experiment [2].
On the same counts, the results for `C#CCNc1cccc(F)n1` are 34.2% and -22.48%.
Taken in the same sequence, the figures for `N#Cc1c(N)nc2c(c1-c1ccccc1)CN(Cc1ccccc1)CC2` were 12.81% and 10.61%.
Taken in the same sequence, the figures for `N#Cc1c(N)nc(NC2CCN(Cc3ccccc3)CC2)c(C#N)c1-c1ccccc1` were 33.89% and -2.79%.
With `C=C1CN(C)c2ncc(C#N)c(=N)n21`, the Inhibition in experiment [1] is reported as 2.81%; in experiment [2], -21.82%.
On the same counts, the results for `COc1cc(C=NNC(=O)Cc2c[nH]c3ccccc23)ccc1O` are 8.14% and -0.45%.
For `N#CC1=C(N)Oc2ccc3ccccc3c2C1c1ccccc1[N+](=O)[O-]` (stereo unspecified), the Inhibition in experiment [1] is recorded as 40.78%; in experiment [2], -6.45%.
Regarding `CCCCCCC(C)NNC(=O)c1cc2ccccc2[nH]1` (stereo unspecified), the results for the Inhibition in experiment [1] and in experiment [2] were -0.84% and 6.64%, respectively.
Turning to `O=C(N/N=C/c1c[nH]c2ccccc12)C(c1ccccc1)c1ccccc1`, the Inhibition came out at 7.26% in experiment [1] and 7.64% in experiment [2].
For the molecule `O=C(N[C@H]1CC[C@H](O)CC1)c1ccccc1`, the Inhibition is recorded as 23.34% in experiment [1] and -10.8% in experiment [2].
On the same counts, the results for `CCOC(=O)C1=C(C)OC(N)=C(C#N)C1c1ccco1` (stereo unspecified) are 7.79% and -14.37%.
On the same counts, the results for `Br.C#CCNCC` are 25.79% and 18.7%.
On to `Cc1ccc(CNNC(N)=O)cc1.Cl`, for which the Inhibition is 4.52% in experiment [1] and 6.79% in experiment [2].
Taken in the same sequence, the figures for `Cc1n[nH]c2c1C(c1ccc([N+](=O)[O-])cc1)C(C#N)=C(N)O2` (stereo unspecified) were 4.71% and 12.5%.
On the same counts, the results for `CCOC(=O)C1=C(C)Oc2nc3c(c(N)c2C1c1ccc(O)c(OC)c1)CCC3` (stereo unspecified) are -3.09% and -6.01%.
On the same counts, the results for `CCOC(=O)/C(=C\c1ccccc1)C(=O)c1ccccc1` are 9.55% and 10.95%.
In the case of `N#C[C@]1(Br)C(=N)Oc2ccc3ccccc3c2[C@@H]1c1ccc([N+](=O)[O-])cc1`, the Inhibition is recorded as 26.21% in experiment [1] and 11.8% in experiment [2].
On the same counts, the results for `CNC(=O)c1cc2cc(OC)ccc2[nH]1` are 5.66% and -0.98%.
On the same counts, the results for `Cl.Nc1c2c(nc3c1C(c1ccccc1)c1c(ccc4ccccc14)O3)CCCC2` (stereo unspecified) are 8.92% and 12.69%.
On the same counts, the results for `Nc1nc(N)c(C=O)c(-c2ccccc2)c1C=O` are 3.38% and 16.24%.
Regarding `O=C(NNCCc1ccccc1)c1cc2ccccc2[nH]1`, the Inhibition is -6.37% in experiment [1] and -5.83% in experiment [2].
On the same counts, the results for `CC/C(C)=N/NC(=O)Cc1c[nH]c2ccccc12` are -7.02% and -3.01%.
Taken in the same sequence, the figures for `N#CC1(Br)C(=NBr)Oc2ccc3ccccc3c2C1c1ccccc1[N+](=O)[O-]` (stereo unspecified) were 23.03% and -25.63%.
On the same counts, the results for `CCOC(=O)/C(C#N)=C\c1ccc([N+](=O)[O-])cc1` are 32.65% and 19.98%.
As for `Cc1nc(NO)c2c(C)nn(-c3ccccc3)c2n1`, the results for the Inhibition in experiment [1] and in experiment [2] were 6.32% and 4.93%, respectively.
Taken in the same sequence, the figures for `COc1cccc(C=C2N=C(c3ccccc3)OC2=O)c1OC(C)=O` were 5.66% and 4.51%.
As to `COc1cccc(C2c3c(ccc4ccccc34)OC(=NBr)C2(Br)C#N)c1` (stereo unspecified), the Inhibition in experiment [1] is listed as 39.2%; in experiment [2] it was -16.78%.
Take `C#CCN(C)c1nc(NC2CCN(Cc3ccccc3)CC2)c(C#N)c(-c2ccccc2)c1C#N`: the Inhibition is 0.44% in experiment [1] and -3.84% in experiment [2].
As for `Cl.Nc1c2c(nc3c1C(c1ccccc1)c1ccc4ccccc4c1O3)CCCC2` (stereo unspecified), the figures for the Inhibition in experiment [1] and in experiment [2] were 23.84% and 6.79%, respectively.
Take `Cc1ccc(-c2c(C#N)c(N)nc3c2S(=O)(=O)OC3(C)C)cc1`: the Inhibition in experiment [1] came to 9.98%; in experiment [2] it was 6.38%.
`Cl.ClCCCC1CCNCC1`: the Inhibition was determined as 28.57% in experiment [1] and 19.24% in experiment [2].
In the case of `CCOC(=O)c1cc2ccccc2[nH]1`, the Inhibition worked out at 8.39% in experiment [1] and 13.65% in experiment [2].
For the molecule `N#Cc1cc(C#N)c(NCCCC2CCN(Cc3ccccc3)CC2)nc1N`, the Inhibition in experiment [1] is given as 49.11%; in experiment [2], -3.28%.
With `O=C(N[C@H]1CC[C@@H](Br)[C@@H](Br)C1)C(F)(F)F`, the values for the Inhibition in experiment [1] and in experiment [2] were 24.31% and -25.88%, respectively.
Consider `Cl.ClCCCN1CCCC1`, for which the Inhibition in experiment [1] amounted to 23.18%; in experiment [2], 5.15%.
`CN(C)c1nc(Cl)c(C#N)c(-c2ccccc2)c1C#N`: the Inhibition in experiment [1] is -17.89%; in experiment [2] it was -6.44%.
Taken in the same sequence, the figures for `O=C(N/N=C/c1c[nH]c2ccccc12)c1ccc(Cl)cc1` were 3.32% and 9.43%.
Taken in the same sequence, the figures for `CNCc1cc2cc(OCc3ccccc3)ccc2n1C.Cl` were 43.08% and 3.38%.
Taken in the same sequence, the figures for `Cn1cc(/C=C2\NC(=S)NC2=O)c2ccccc21` were 2.93% and 3.35%.
With `CCOC(=O)c1cc2cc(OC(=O)Oc3ccc([N+](=O)[O-])cc3)ccc2[nH]1`, the Inhibition in experiment [1] is reported as 13.73%; in experiment [2] it was -33.4%.
With `CCOC(=O)c1c(C)nc2nc3c(c(N)c2c1-c1ccc(OC)cc1)CCCCCC3`, the Inhibition in experiment [1] was 3.19%; in experiment [2], -20.4%.
On to `CCCC(C)NNC(=O)Cc1c[nH]c2ccccc12` (stereo unspecified), for which the figures for the Inhibition in experiment [1] and in experiment [2] were 1.02% and -9.25%, respectively.
For the molecule `CC1(C)OC(=O)C(=Cc2ccc([N+](=O)[O-])cc2)C(=O)O1`, the values for the Inhibition in experiment [1] and in experiment [2] were 28.78% and 10.5%, respectively.
For the molecule `C=C1CN(C)c2c(C#N)c(-c3ccccc3)c(C#N)c(=N)n21`, the results for the Inhibition in experiment [1] and in experiment [2] were 11.22% and -20.05%, respectively.
Taken in the same sequence, the figures for `O=C1NC(=S)N/C1=C\c1ccccc1` were 13.95% and 8.87%.
On the same counts, the results for `O=C1OC(c2ccc([N+](=O)[O-])cc2)=NC1=Cc1ccccc1` are 12.67% and 13.11%.
For `Cc1ccc(C2c3c(Cl)nnnc3Oc3ccc4ccccc4c32)cc1` (stereo unspecified), the Inhibition in experiment [1] was determined as 36.97%; in experiment [2] it was 16.16%.
Turning to `CNC(=O)c1c(Cl)c2cc(OCc3ccccc3)ccc2n1C`, the Inhibition in experiment [1] is on record as 21.87%; in experiment [2] it was -12.2%.
Take `O=C(NCc1ccccc1)c1cc2ccccc2[nH]1`: the results for the Inhibition in experiment [1] and in experiment [2] were 5.56% and 8.05%, respectively.
On the same counts, the results for `N#Cc1c(N)nc(N2CCC(Cc3ccccc3)CC2)c(C#N)c1-c1ccccc1` are 8.01% and -15.68%.
Taken in the same sequence, the figures for `COc1ccc(C2C(C#N)=C(N)Oc3c2ccc2ccccc32)cc1` (stereo unspecified) were 21.39% and -6.99%.
On the same counts, the results for `NC1(C(=O)O)CC1c1ccc2c(c1)OCO2` (stereo unspecified) are -7.05% and -7.79%.
As to `N#Cc1cc2c(N)c3c(nc2nc1N1CCCCC1)CCCC3`, the Inhibition in experiment [1] is on record as 29.29%; in experiment [2] it was 3.13%.
For the molecule `COc1cccc(C2c3c(nc4c(c3N)CCCC4)Oc3ccc4ccccc4c32)c1` (stereo unspecified), the Inhibition in experiment [1] is listed as 4.84%; in experiment [2], -1.02%.
Taken in the same sequence, the figures for `CC1=NC(=Cc2ccccc2)C(=O)S1` were 13.03% and 9.12%.
On the same counts, the results for `O=C1OC(c2ccccc2)=NC1=Cc1ccc(Cl)cc1` are 14.11% and 10.9%.
`CCOC(=O)C1=C(C)Nc2nc3c(c(N)c2C1c1ccc([N+](=O)[O-])cc1)CCCC3.Cl` (stereo unspecified): the Inhibition is 34.25% in experiment [1] and -22.43% in experiment [2].
As to `Cl.N#Cc1cc(C#N)c(N2CCCC2)nc1Cl`, the Inhibition is listed as 37.39% in experiment [1] and -6.69% in experiment [2].
As for `COc1nc(Cl)c(C#N)c(-c2ccccc2)c1C#N`, the Inhibition in experiment [1] is 35.41%; in experiment [2] it was -14.05%.
Taken in the same sequence, the figures for `Cc1ccc(C(O)SNNc2ncnc3c2cnn3-c2ccccc2)cc1` (stereo unspecified) were 13.51% and 11.76%.
Take `C#CCN(C)Cc1cc2cc(OCCCCC3CCN(Cc4ccccc4)CC3)ccc2n1C`: the results for the Inhibition in experiment [1] and in experiment [2] were 38.42% and -8.55%, respectively.
`O=C(Cc1c[nH]c2ccccc12)NNCc1ccccc1`: the Inhibition is reported as -6.19% in experiment [1] and -10.21% in experiment [2].
On the same counts, the results for `CCOC(=O)c1c(C)nc2nc3c(c(N)c2c1-c1ccccc1OC)CCCCC3` are 5.11% and -17.67%.
On the same counts, the results for `O=C(Cc1ccccc1)N/N=C/c1c[nH]c2ccccc12` are 9.24% and 17.46%.
Regarding `COc1ccc2c(c1)cc(/C=C/[N+](=O)[O-])n2C`, the values for the Inhibition in experiment [1] and in experiment [2] were 10.15% and 1.2%, respectively.
Take `O=C1OC(c2ccccc2)=NC1=Cc1ccccc1Cl`: the Inhibition was found to be 16.61% in experiment [1] and 12.84% in experiment [2].
On to `CCOC(=O)c1c[nH]c2ccc(OCc3ccccc3)cc12`, for which the Inhibition is 5.22% in experiment [1] and 6.31% in experiment [2].
